Assay [1] can be described thus: ATG_E_Box_CIS: Attagene CIS-FACTORIAL HepG2 Assay for human Enhancer Box (E-box) (AID 2282936). Conditions: HepG2 E-box cis-reporter transcription, actives raise or lower the signal. The essentials: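 Multiplexed CIS reporter system in transiently transfected HepG2 cells measures native transcription factor activity. Reporter RNA after 24 h exposure is profiled by RT-PCR-capillary electrophoresis.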

Assay [2] can be described thus: ATG_M_61_CIS: Attagene CIS-FACTORIAL HepG2 Assay for M61 Transcription Factor (Internal Marker) (AID 2282937). Conditions: HepG2 Attagene CIS-FACTORIAL M61 internal marker reporter; actives raise or lower the signal. The essentials:
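Human liver HepG2, transient MRTU transfection (cis promoter elements), 24 h compound. Total RNA → oligo(dT) RT → PCR → FAM label → HpaI → CE. Internal background marker; bidirectional fitting, DMSO = baseline.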

The nature of assay [3]: ATG_EGR_CIS: Attagene CIS-FACTORIAL HepG2 Assay for human Early Growth Response 1 (EGR1) (AID 2282938). Conditions: HepG2 Attagene CIS-FACTORIAL EGR reporter mRNA; actives raise or lower the signal. The method in brief: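 Transient transfection of human HepG2 with multiple cis-regulated reporter units, chemical exposure 24 h, total RNA isolated. Reverse transcription, PCR, fluorescent labelling and capillary electrophoresis quantify reporter transcripts; activity fitted bidirectionally against DMSO.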

Assay [4] is described as follows: ATG_M_19_CIS: Attagene CIS-FACTORIAL HepG2 Assay for M19 Transcription Factor (Internal Marker) (AID 2282939). The settings on record: HepG2 Attagene CIS-FACTORIAL M19 internal marker reporter; actives raise or lower the signal. The method in brief:
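Signals come from fluorescence of labelled reporter-specific PCR fragments resolved by capillary electrophoresis, following 24 h treatment of HepG2 cells transfected with cis-promoter reporter units; activity was fitted in both directions relative to DMSO.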

Assay [5] in a line: ATG_Ets_CIS: Attagene CIS-FACTORIAL HepG2 Assay for human Erythroblast Transformation Specific (ETS) (AID 2282941). Conditions: HepG2 ETS cis-reporter transcription, actives raise or lower the signal. The method in brief: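 Steps: transfect HepG2 with multiple reporter units; treat compound 24 h; isolate RNA, DNase-treat, reverse-transcribe; PCR-amplify, label with 6-FAM, digest with HpaI; separate by capillary electrophoresis. Activity fitted both directions versus DMSO.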

Assay [6] addresses Hepatocyte nuclear factor 3-beta (Homo sapiens) (UniProt Q9Y261). Briefly: ATG_FoxA2_CIS: Attagene CIS-FACTORIAL HepG2 Assay for human Forkhead box A2 (FOXA2) (AID 2282942). The settings on record: HepG2 cis-reporter transcription factor activity, 24 h; actives raise or lower the signal. The method in brief: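 Transient MRTU transfection of HepG2 liver cells; 24 h treatment; total RNA → oligo(dT) RT → PCR → FAM primer extension → HpaI cut → CE. Bidirectional fit vs DMSO.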

A short description of assay [7]: ATG_FoxO_CIS: Attagene CIS-FACTORIAL HepG2 Assay for human Forkhead box O (FoxO) (AID 2282943). The settings on record: HepG2 Attagene cis-reporter, FoxO element, mRNA; actives raise or lower the signal. The method in brief:
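Values reflect reporter mRNA induction or loss in HepG2 cells 24 h post-dosing, fitted bidirectionally with DMSO as negative control and baseline. Detection used RT-PCR and fluorescence capillary electrophoresis.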

A short description of assay [8]: ATG_GLI_CIS: Attagene CIS-FACTORIAL HepG2 Assay for human Zinc Finger Protein GLI1 (AID 2282945). The settings on record: HepG2, Attagene cis-factorial reporter mRNA, GLI element; actives raise or lower the signal. The method in brief: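 HepG2 cells transiently transfected with cis-promoter multiplexed reporter units report endogenous transcription factor activity. After 24 h chemical exposure, reporter mRNA was quantified by RT-PCR, 6-FAM labelling, HpaI digestion and capillary electrophoresis, with bidirectional fitting against DMSO.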

Assay [9] in a line: ATG_GRE_CIS: Attagene CIS-FACTORIAL HepG2 Assay for human Glucocorticoid Response Elements (GRE) (AID 2282947). Conditions: HepG2 GRE cis-reporter, Attagene multiplex mRNA; actives raise or lower the signal. The method in brief:
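Following 24 h chemical exposure of transiently transfected HepG2 cells, total RNA was reverse-transcribed and reporter cDNA amplified, fluorescently labelled and sized by capillary electrophoresis. Signal gain or loss was fitted relative to DMSO vehicle.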

A short description of assay [10]: ATG_ISRE_CIS: Attagene CIS-FACTORIAL HepG2 Assay for human Interferon Regulatory Factor 1 (IRF1) binding to an Interferon-Stimulated Response Element (ISRE) (AID 2282948). Conditions: HepG2 ISRE cis-reporter (Attagene), mRNA transcription readout; actives raise or lower the signal. The essentials: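 Transfected HepG2 (multiple reporter transcription units, cis elements) dosed 24 h. RNA → oligo(dT) RT → PCR → 6-FAM primer extension → HpaI → CE. DMSO = negative control/baseline.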

Assay [11] can be described thus: ATG_M_32_CIS: Attagene CIS-FACTORIAL HepG2 Assay for M32 Transcription Factor (Internal Marker) (AID 2282949).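 Also: background control marker of the multiplexed CIS panel rather than a real target.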 Conditions: HepG2 Attagene cis-factorial M32 reporter, mRNA; actives raise or lower the signal. The essentials: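 HepG2 cells transiently transfected with multiplexed cis-regulated reporter units, dosed 24 h. Reporter mRNA quantified by RT-PCR, 6-FAM labelling, HpaI digestion and capillary electrophoresis; bidirectional fit vs DMSO.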

Assay [12] is described as follows: ATG_M_06_CIS: Attagene CIS-FACTORIAL HepG2 Assay for M06 Transcription Factor (Internal Marker) (AID 2282950). The settings on record: HepG2 Attagene CIS-FACTORIAL M06 internal marker reporter; actives raise or lower the signal. The method in brief:
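HepG2 liver cells, 24 h exposure. Reporter transcripts from transfected cis-element constructs quantified by RT-PCR/capillary electrophoresis fluorescence. Bidirectional curve fit against DMSO.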

Assay [13] addresses Hypoxia-inducible factor 1-alpha (Homo sapiens) (UniProt Q16665). Briefly: ATG_HIF1a_CIS: Attagene CIS-FACTORIAL HepG2 Assay for human Hypoxia Inducible Factor 1 (HIF1A) (AID 2282951). The settings on record: HepG2 Attagene cis-factorial HIF1a reporter transcription; actives raise or lower the signal. The method in brief: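 Transient MRTU transfection of human HepG2 liver cells, 24 h compound treatment, then total RNA isolation, oligo(dT) reverse transcription, PCR amplification, fluorescent labelling and capillary electrophoresis of reporter fragments. Gain or loss relative to DMSO.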

In assay [14] the target is Hepatocyte nuclear factor 6 (Homo sapiens) (UniProt Q9UBC0). Briefly: ATG_HNF6_CIS: Attagene CIS-FACTORIAL HepG2 Assay for human Hepatocyte Nuclear Factor 6 (HNF6) (AID 2282952). Conditions: HepG2 Attagene cis-factorial HNF6 reporter transcription; actives raise or lower the signal. The essentials:
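HepG2 cells transiently transfected with cis-element-driven multiplexed reporter units measuring endogenous transcription factor activity. After 24 h exposure, reporter mRNA quantified by RT-PCR, FAM-labelled fragments and capillary electrophoresis; bidirectional fitting versus DMSO.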

The target of assay [15] is Heat shock factor protein 1 (Homo sapiens) (UniProt Q00613). Nature of the assay: ATG_HSE_CIS: Attagene CIS-FACTORIAL HepG2 Assay for human Heat Shock Transcription Factor 1 (HSE) (AID 2282953). Conditions: HepG2 HSE cis-reporter, Attagene RNA transcription; actives raise or lower the signal. The method in brief: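 Endogenous transcription factor activity captured via cis-promoter reporter units transfected into HepG2; treatment lasted 24 h. Fluorescence intensity of reporter fragments analysed with bidirectional curve fitting, DMSO baseline.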
Heat shock factor protein 1 (Homo sapiens), sequence (Q00613 whole entry, looked up, the tested form may be a part): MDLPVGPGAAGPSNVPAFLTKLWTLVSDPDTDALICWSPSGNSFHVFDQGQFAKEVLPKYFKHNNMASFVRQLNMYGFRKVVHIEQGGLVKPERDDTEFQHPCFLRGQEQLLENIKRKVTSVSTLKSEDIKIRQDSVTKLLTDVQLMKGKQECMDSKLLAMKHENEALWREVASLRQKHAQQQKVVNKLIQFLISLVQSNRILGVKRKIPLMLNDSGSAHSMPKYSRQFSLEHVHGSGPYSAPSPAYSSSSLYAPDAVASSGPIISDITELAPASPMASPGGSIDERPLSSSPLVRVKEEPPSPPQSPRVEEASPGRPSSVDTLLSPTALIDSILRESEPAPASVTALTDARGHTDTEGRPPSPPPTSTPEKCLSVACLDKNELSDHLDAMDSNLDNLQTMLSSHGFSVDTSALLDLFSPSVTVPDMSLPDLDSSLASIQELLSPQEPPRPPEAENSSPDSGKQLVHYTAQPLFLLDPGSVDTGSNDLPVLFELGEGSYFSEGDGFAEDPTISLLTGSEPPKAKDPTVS

The nature of assay [16]: ATG_MRE_CIS: Attagene CIS-FACTORIAL HepG2 Assay for human Metal Responsive Element (MRE) (AID 2282954). Conditions: HepG2 MRE cis-reporter transcription, Attagene multiplex; actives raise or lower the signal. The method in brief: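 Step one: transfect HepG2 with cis-regulated reporter units. Step two: dose 24 h. Step three: isolate RNA, RT-PCR, 6-FAM label, HpaI digest, capillary electrophoresis. Fit bidirectionally to DMSO.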

The nature of assay [17]: ATG_ERE_CIS: Attagene CIS-FACTORIAL HepG2 Assay for Estrogen Response Element (ERE) (AID 2282940). Conditions: HepG2 ERE cis-reporter, Attagene RNA transcript; actives raise or lower the signal. The method in brief: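 Fluorescence of capillary-separated, FAM-labelled reporter cDNA fragments indicates reporter mRNA levels in HepG2 cells exposed to chemicals for 24 h. Transient transfection with cis-regulated units; data fitted in both directions against DMSO.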

Assay [18] can be described thus: ATG_GATA_CIS: Attagene CIS-FACTORIAL HepG2 Assay for human GATA Binding Protein (AID 2282944). Conditions: HepG2 GATA cis-element reporter, Attagene multiplex mRNA; actives raise or lower the signal. The essentials:
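After transfecting HepG2 cells with multiple cis-regulated reporter units, chemicals are dosed for 24 h; isolated RNA undergoes RT-PCR and fluorescent labeling before capillary electrophoresis, with activity expressed against DMSO.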

The target in assay [19] is Bile acid receptor (Homo sapiens) (UniProt Q96RI1). Briefly: ATG_IR1_CIS: Attagene CIS-FACTORIAL HepG2 Assay for human Nuclear Receptor Subfamily 1 Group H Member 4 (NR1H4), IR1 submotif (AID 2282946). Conditions: IR1 reporter transcription, actives raise or lower the signal. The method in brief:
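Transient MRTU transfection, HepG2; 24 h dosing; RNA → RT-PCR → 6-FAM primer extension → HpaI digest → capillary electrophoresis fluorescence. Gain/loss of signal fitted relative to DMSO.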

The nature of assay [20]: ATG_PBREM_CIS: Attagene CIS-FACTORIAL HepG2 Assay for human Phenobarbital-responsive Enhancer Module (PBREM) (AID 2282955). Conditions: HepG2 PBREM cis-reporter, Attagene multiplexed transcription; actives raise or lower the signal. The method in brief:
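Endogenous transcription factors in human liver HepG2 cells drive a PBREM cis-element reporter, whose transcript level after 24 h treatment is quantified by RT-PCR with capillary electrophoresis; activity fitted in both directions against DMSO.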

Activity calls are given as the source filed them. The calls were made as follows: active = hit-call score of the fitted dose curve at least 0.9, where 1 is the maximum; inactive = score below 0.9.

Hepatocyte nuclear factor 3-beta (Homo sapiens), sequence (Q9Y261 whole entry, looked up): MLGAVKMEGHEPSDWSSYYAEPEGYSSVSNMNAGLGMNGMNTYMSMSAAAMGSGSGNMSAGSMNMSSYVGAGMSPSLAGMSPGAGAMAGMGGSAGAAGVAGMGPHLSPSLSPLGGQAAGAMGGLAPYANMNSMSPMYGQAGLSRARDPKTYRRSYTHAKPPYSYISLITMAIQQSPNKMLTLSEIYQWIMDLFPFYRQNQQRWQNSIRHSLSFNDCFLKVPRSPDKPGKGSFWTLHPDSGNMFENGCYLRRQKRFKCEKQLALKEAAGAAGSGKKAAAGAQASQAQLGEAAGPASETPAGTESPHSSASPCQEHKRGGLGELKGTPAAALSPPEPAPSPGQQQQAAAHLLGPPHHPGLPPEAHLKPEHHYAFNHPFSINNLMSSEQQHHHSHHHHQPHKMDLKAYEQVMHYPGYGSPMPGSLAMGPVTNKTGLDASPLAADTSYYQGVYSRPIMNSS
Hypoxia-inducible factor 1-alpha (Homo sapiens), sequence (Q16665 whole entry, looked up, the tested form may be a part): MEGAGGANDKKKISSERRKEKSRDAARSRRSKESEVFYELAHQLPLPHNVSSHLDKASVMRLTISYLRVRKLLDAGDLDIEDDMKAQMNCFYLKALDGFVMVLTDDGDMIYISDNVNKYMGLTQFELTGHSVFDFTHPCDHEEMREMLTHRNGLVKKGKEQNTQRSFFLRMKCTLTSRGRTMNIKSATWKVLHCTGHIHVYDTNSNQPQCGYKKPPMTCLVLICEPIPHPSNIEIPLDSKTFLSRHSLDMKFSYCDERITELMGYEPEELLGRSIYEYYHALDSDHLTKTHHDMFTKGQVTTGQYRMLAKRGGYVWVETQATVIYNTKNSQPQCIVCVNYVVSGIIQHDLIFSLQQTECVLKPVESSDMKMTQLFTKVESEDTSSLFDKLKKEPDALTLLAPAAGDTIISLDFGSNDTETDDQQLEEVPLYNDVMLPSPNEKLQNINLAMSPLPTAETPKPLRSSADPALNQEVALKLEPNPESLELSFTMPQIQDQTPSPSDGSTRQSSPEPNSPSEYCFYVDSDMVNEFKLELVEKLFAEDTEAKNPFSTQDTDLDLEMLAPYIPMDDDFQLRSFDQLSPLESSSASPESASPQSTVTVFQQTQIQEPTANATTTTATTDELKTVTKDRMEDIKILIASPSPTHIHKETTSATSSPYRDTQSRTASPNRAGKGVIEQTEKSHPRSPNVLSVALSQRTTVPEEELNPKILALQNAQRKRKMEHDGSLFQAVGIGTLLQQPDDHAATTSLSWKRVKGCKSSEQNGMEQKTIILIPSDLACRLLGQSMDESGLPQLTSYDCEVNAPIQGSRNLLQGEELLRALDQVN
Hepatocyte nuclear factor 6 (Homo sapiens), sequence (Q9UBC0 whole entry, looked up, the tested form may be a part): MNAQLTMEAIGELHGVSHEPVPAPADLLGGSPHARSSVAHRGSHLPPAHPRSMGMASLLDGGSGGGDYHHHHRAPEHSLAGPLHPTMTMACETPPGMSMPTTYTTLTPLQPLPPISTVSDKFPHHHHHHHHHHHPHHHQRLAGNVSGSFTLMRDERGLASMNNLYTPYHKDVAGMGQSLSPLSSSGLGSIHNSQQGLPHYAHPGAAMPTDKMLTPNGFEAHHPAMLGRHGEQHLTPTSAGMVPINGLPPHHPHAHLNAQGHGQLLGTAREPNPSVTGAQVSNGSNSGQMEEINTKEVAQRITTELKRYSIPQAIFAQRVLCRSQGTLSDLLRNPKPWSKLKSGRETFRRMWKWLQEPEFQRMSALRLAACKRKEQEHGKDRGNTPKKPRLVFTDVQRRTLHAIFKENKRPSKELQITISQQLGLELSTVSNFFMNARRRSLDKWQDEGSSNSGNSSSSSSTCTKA
Bile acid receptor (Homo sapiens), sequence (Q96RI1 whole entry, looked up): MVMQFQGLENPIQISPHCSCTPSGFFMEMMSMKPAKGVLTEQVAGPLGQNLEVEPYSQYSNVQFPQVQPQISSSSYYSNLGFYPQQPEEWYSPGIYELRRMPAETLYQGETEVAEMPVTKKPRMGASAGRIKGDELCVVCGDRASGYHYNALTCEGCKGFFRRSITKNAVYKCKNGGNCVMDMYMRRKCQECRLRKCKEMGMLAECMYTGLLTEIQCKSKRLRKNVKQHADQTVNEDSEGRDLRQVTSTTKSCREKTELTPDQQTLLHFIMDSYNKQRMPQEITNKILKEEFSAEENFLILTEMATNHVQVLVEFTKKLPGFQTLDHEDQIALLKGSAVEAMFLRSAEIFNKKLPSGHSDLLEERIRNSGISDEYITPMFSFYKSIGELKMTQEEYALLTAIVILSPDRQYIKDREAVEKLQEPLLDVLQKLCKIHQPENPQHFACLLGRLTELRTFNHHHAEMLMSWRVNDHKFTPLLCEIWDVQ

For `O=C1CCCC1`, the result in assay [1], in assay [2], in assay [3], in [4], in assay [5] and in assay [6] was inactive. Besides, the outcome in assay [7], in assay [8], in [9], in assay [10], in assay [11] and in [12] was inactive. Moreover, the call in assay [13], in assay [14], in assay [15] and in assay [16] was inactive.

`C=CCCCCCCCCC(=O)OCCCC`: the outcome in assay [1], in [3], in assay [4], in assay [17], in [5] and in assay [6] was inactive. In addition, the call in assay [7], in assay [18], in assay [8], in [19], in assay [10] and in [11] was inactive. Further, the molecule was called inactive in assay [12], in assay [13], in [14], in [16] and in assay [20].

Consider `CCCOCCOCCOCCO`, for which the outcome in [1], in [3], in [4], in [5], in [6] and in assay [7] was inactive. Besides, the molecule was called inactive in assay [8], in [10], in [11], in assay [12], in [13] and in [15]. For the same molecule, the molecule was classed as inactive in [16].

Consider `CCN(CC#N)c1cccc(C)c1`, for which the result in [1], in assay [3], in assay [4], in [17], in [5] and in [6] was inactive. The molecule was called inactive in assay [7], in [18], in assay [8], in assay [10], in assay [11] and in assay [12]. Also, the call in assay [13], in assay [14], in assay [15], in assay [16] and in [20] was inactive.

As to `CCOC(=O)NNc1nncc2ccccc12`, the result in [1], in [3], in assay [4], in [5], in assay [6] and in assay [7] was inactive. Moreover, the outcome in [18], in assay [8], in assay [19], in assay [9], in [10] and in assay [11] was inactive. Moreover, the outcome in [12], in assay [13], in assay [14], in [15], in [16] and in assay [20] was inactive.

For the molecule `O=C(C=Cc1ccccc1)OCc1ccccc1`, the result in assay [1], in assay [3], in assay [4], in assay [17], in assay [5] and in assay [6] was inactive. Further, the molecule was classed as inactive in assay [7], in [18], in assay [8], in assay [9], in [10] and in assay [11]. Also, the outcome in [12], in assay [13], in assay [15], in assay [16] and in assay [20] was inactive.

What is called AC50 is the concentration at which the activity in the assay is half-maximal. Turning to `O=c1cc(-c2ccccc2)oc2ccccc12`, the outcome in assay [1], in [4], in [5], in assay [6], in assay [7] and in assay [18] was inactive. Further, the result in assay [8], in assay [9], in assay [12], in [13] and in assay [14] was inactive. The concentration at half-maximal activity (AC50) was 82.1 µM (active) in assay [3], 127 µM (active) in assay [10], 178 µM (active) in assay [15] and 124 µM (active) in [16].

(Values after PubChem BioAssay (EPA / NIEHS).)
